Values joined by “and” are separate entries in the source; they are usually repeats but may differ in a detail not shown here. Equal entries are not always repeated. Inconclusive results are not listed. A call without a number means that no potency is given here. Some compounds were tested as several samples or in several runs, with calls that do not always agree. Active and inactive are the calls of the source. The call rests on the fitted dose curve; in most records, active means well fitted cell-killing curve with a large enough effect in the repeat runs; inconclusive means weak or mixed curves; inactive means no such curve, though single readings can be large or run the other way.
assay: qHTS assay to identify small molecule antagonists of the androgen receptor (AR) signaling pathway - cell viability counter screen (AID 743033; further: nearly all actives have a fitted effect of over 45% in size); settings: AR-bla HEK293 viability, CellTiter-Glo luminescence, 16 h; series mostly up to 58.5 µM
Excerpt: National Center for Advancing Translational Sciences [NCATS]
NIH Chemical Genomics Center [NCGC]
U.S. Environmental Protection Agency [EPA]
National Institutes of Environmental Health Sciences [NIEHS]
National Toxicology Program [NTP]
U.S. Food and Drug Administration [FDA]
Androgen receptor (AR), a nuclear hormone receptor, plays a critical role in AR-dependent prostate cancer and other androgen related diseases. Endocrine disrupting chemicals (EDCs) and their interactions with steroid hormone receptors like AR may cause disruption of normal endocrine function as well as interfere with metabolic homeostasis, reproduction, developmental and behavioral functions. To identify the compounds that inhibit AR signaling, GeneBLAzer AR-UAS-bla-GripTite cell line (Invitrogen, Carlsbad, CA, USA) containing a beta-lactamase reporter gene under control of an Upstream Activator Sequence (UAS) stably integrated into HEK293 cells was used to screen the Tox21 10K compound library. The cytotoxicity of the Tox21 compound library against the AR-bla cell line was tested in parallel by measuring the cell viability using CellTiter-Glo assay in the same wells.
Tox21 Assay Protocol Summary:
AR-bla cells were dispensed at 2,000 cells/5 uL of assay medium per well into black wall/clear-bottom 1536-well plates using a Multidrop Combi (ThermoFisher Scientific, Waltham, MA) dispenser. After the assay plates were incubated at a 37C and 5% CO2 for 4 hr, 23 nL of compounds dissolved in DMSO, positive controls or DMSO only was transferred to the assay plate by a Pintool station (Kalypsys, San Diego, CA), followed by addition of 1 uL of agonist (R1881) in culture medium using a Bioraptr Flying Reagent Dispenser (FRD) workstation (Beckman Coulter, Indianapolis, IN, USA). The plates were incubated at a 37C and 5% CO2 for 16 h. After 1 uL of LiveBLAzerTM B/G FRET substrate was added using a Bioraptr FRD, the plates were incubated at room temperature for 2 h and fluorescence intensity was measured by an Envision plate reader (PerkinElmer, Shelton, CT). For cell viability readout that measures cytotoxicity, 4 ul/well of CellTiter-Glo reagent was added into the assay plates using a Bioraptr FRD. After 30 min incubation at room temperature, the luminescence intensity in the plates was measured using a ViewLux (PerkinElmer) plate reader.
Potency means the concentration at half of the fitted maximal effect.

SMILES	Potency
COc1cc2c(c(OC)c1OC)-c1c(cc3c(c1OC)OCO3)C[C@@H](C)[C@](C)(O)C2	inactive
O=C(O)[C@H]1CN(C/C=C/P(=O)(O)O)CCN1	inactive
C=CC1=C(C(=O)O)N2C(=O)[C@@H](NC(=O)/C(=N\O)c3csc(N)n3)[C@H]2SC1 (stereo in doubt)	inactive
CN[C@@H]1[C@@H](O[C@H]2O[C@H](CO)[C@@H](N)[C@H](O)[C@H]2O)O[C@H]2C[C@@H](N)[C@@H](O[C@H]3[C@H](O)[C@@H](O)[C@H](N)C[C@@H]3N)O[C@@H]2[C@@H]1O	inactive
CNCC(=O)N[C@@H](CCCN=C(N)N)C(=O)N[C@H](C(=O)N[C@@H](Cc1ccc(O)cc1)C(=O)N[C@H](C(=O)N[C@@H](Cc1cnc[nH]1)C(=O)N1CCC[C@H]1C(=O)N[C@@H](C)C(=O)O)C(C)C)C(C)C	inactive
CCCCCCCCCCCC[n+]1ccc2ccccc2c1	3.01 µM (active)
CC(C)NCC1CCc2cc(CO)c([N+](=O)[O-])cc2N1 (stereo not given)	inactive
C=C1C(CCl)(CCl)C2(Cl)C(Cl)C(Cl)C1(Cl)C2(Cl)Cl (stereo not given)	inactive and 54.3 µM (active)
O=C(O)[C@@H]1C[C@H](CP(=O)(O)O)CCN1	inactive
CCCCCCCCCCCCCCCCCCOCC(COP(=O)([O-])OCC[N+](C)(C)C)OC (stereo not given)	inactive
CCC(NC(C)C)C(O)c1ccc(O)c(O)c1 (stereo not given)	inactive
CO[C@H]1C[C@@H]2CC[C@@H](C)[C@@](O)(O2)C(=O)C(=O)N2CCCC[C@H]2C(=O)O[C@H]([C@H](C)C[C@@H]2CC[C@@H](O)[C@H](OC)C2)CC(=O)[C@H](C)C=C(C)[C@@H](O)[C@@H](OC)C(=O)[C@H](C)C[C@H](C)/C=C/C=CC=C1C	inactive
CC(=O)OCC1=C(C(=O)O)N2C(=O)[C@@H](NC(=O)Cc3ccccc3)[C@H]2SC1	inactive
CC(C)(C)c1ccc2c(S(=O)(=O)O)c(C(C)(C)C)ccc2c1	inactive
CCN(CC)CC#CCOC(=O)C(O)(c1ccccc1)C1CCCCC1 (stereo not given)	inactive
O=C(O)/C=C/C(=O)Nc1ccc(S(=O)(=O)Nc2nccs2)cc1	inactive
COc1ccc(/C=C/C(=O)O)cc1	inactive
NCCO/C=C/[C@H](N)C(=O)O	inactive
CNC(=O)C[C@@H](N)C(=O)N[C@@H](C(=O)N[C@@H]1C(=O)N2[C@@H]1SC(C)(C)[C@@H]2C(=O)O)c1ccc(O)cc1	inactive
CC/C(=C(/CC)c1ccc(OP(=O)(O)O)cc1)c1ccc(OP(=O)(O)O)cc1	inactive

SMILES	Potency
CCC[C@@H]1C[C@@H](C(=O)N[C@@H]([C@H]2O[C@H](SC)[C@H](OP(=O)(O)O)[C@@H](O)[C@H]2O)[C@H](C)Cl)N(C)C1	inactive
CC/C=C\C/C=C\C/C=C\C/C=C\C/C=C\C/C=C\CCC(=O)O	inactive
O=C1c2c(O)cccc2[C@H]([C@@H]2O[C@H](CO)[C@@H](O)[C@H](O)[C@H]2O)c2cc(CO)cc(O)c21	inactive
CC[C@H]1OC(=O)C[C@@H](O)[C@H](C)[C@@H](O[C@@H]2O[C@H](C)[C@@H](O[C@H]3C[C@@](C)(O)[C@@H](O)[C@H](C)O3)[C@H](N(C)C)[C@H]2O)[C@@H](CC=O)C[C@@H](C)C(=O)/C=C/C(C)=C/[C@@H]1CO[C@@H]1O[C@H](C)[C@@H](O)[C@@H](OC)[C@H]1OC	inactive
Nc1c(CC(=O)O)cccc1C(=O)c1ccccc1	inactive
C[C@H](Cc1ccc(O)c(O)c1)[C@@H](C)Cc1ccc(O)c(O)c1	inactive
C/C=C/C1=C(C(=O)O)N2C(=O)[C@@H](NC(=O)[C@H](N)c3ccc(O)cc3)[C@H]2SC1	inactive
CON=C1C[C@]2(C[C@@H]3C[C@@H](C/C=C(\C)C[C@@H](C)/C=C/C=C4\CO[C@@H]5[C@H](O)C(C)=C[C@@H](C(=O)O3)[C@]45O)O2)O[C@H](/C(C)=C/C(C)C)[C@H]1C	inactive
CCCCCCCC[N+](C)(C)CCCCCCCC	16.9 µM (active) and 12 µM (active)
FC(F)(F)COCC(F)(F)F	inactive
NC(=O)C1c2ccccc2CCc2ccccc21	inactive
CCCC(CCC)C(=O)OC1C[C@H]2CC[C@@H](C1)[N+]2(C)C (stereo not given in full)	inactive
C[C@@H]1C[C@H]2[C@@H]3C[C@H](F)C4=CC(=O)C=C[C@]4(C)[C@@]3(Cl)[C@@H](O)C[C@]2(C)[C@H]1C(=O)COC(=O)C(C)(C)C	inactive
CN(C)CCC(O)(c1ccccc1)c1ccccc1Cl (stereo not given)	inactive
CN1[C@@H](CC(=O)c2ccccc2)CCC[C@H]1C[C@H](O)c1ccccc1	inactive
O=C1C2CC3CC1CC(O)(C3)C2	inactive
COc1cc2c(cc1OC)[C@@H](Cc1cc(OC)c(OC)c(OC)c1)[N+](C)(CCCOC(=O)CC/C=C/CCC(=O)OCCC[N+]1(C)CCc3cc(OC)c(OC)cc3[C@H]1Cc1cc(OC)c(OC)c(OC)c1)CC2 (stereo not given in full)	inactive
O=C1OC(O)C(C(Cl)Cl)=C1Cl (stereo not given)	22.5 µM (active)
CC(C)=CCC/C(C)=C/CC/C(C)=C/CC/C=C(\C)CC/C=C(\C)CCC=C(C)C	inactive
COc1c(Br)cc(Br)c(C)c1Br	inactive
